Values joined by “and” are separate entries in the source; they are usually repeats but may differ in a detail not shown here. Equal entries are not always repeated. Unmarked numbers belong to inactive results. Entries that show only a call come without a potency. Active and inactive are the calls of the source. Calls follow the shape of the full dose curve.
Potency is read from the fitted curve at half-maximal effect.

Gonadotropin-releasing hormone receptor (Homo sapiens), sequence (P30968 whole entry, looked up): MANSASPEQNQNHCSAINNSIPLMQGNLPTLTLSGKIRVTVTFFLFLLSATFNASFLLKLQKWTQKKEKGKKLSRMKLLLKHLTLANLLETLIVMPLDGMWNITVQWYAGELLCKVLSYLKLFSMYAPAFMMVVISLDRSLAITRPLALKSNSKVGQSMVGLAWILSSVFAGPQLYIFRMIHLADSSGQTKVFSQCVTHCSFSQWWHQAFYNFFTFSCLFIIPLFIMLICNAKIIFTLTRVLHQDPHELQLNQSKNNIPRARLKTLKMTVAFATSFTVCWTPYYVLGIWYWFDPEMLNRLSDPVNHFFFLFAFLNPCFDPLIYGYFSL

This experiment has as its target Gonadotropin-releasing hormone receptor (Homo sapiens) (UniProt P30968). The experiment in a line: Human gonadotropin-releasing hormone receptor (GnRHR) small molecule agonists, calcium flux assay in GnRHR-HEK293 cells (AID 1920063). Also: nearly all actives have a fitted effect of over 35% in size. The settings on record: calcium flux fluorescence, agonist mode; series mostly up to 57.6 µM; activity change: at the top concentration. The text has this: National Center for Advancing Translational Sciences [NCATS]
Division of Preclinical Innovation [DPI]
U.S. Environmental Protection Agency [EPA]
National Institutes of Environmental Health Sciences [NIEHS]
National Toxicology Program [NTP]
U.S. Food and Drug Administration [FDA]
Gonadotropin-releasing hormone receptor (GnRHR) is a G-protein-coupled receptor (GPCR) and acts (through phospholipase C) to increase intracellular inositol trisphosphate and then release intracellular calcium stores. Cell-based GnRHR-Hek293 calcium influx assay is using HEK293 cells that have been genetically engineered to express the human GnRHR, which activity can be measured by calcium signaling. A compound/drug can activate (agonist) GnRHR that can be monitored by levels of intracellular calcium.
GnRHR-HEK293 cells developed by Codex Corp contain human GnRHR reporter gene, which was stably integrated into HEK 293 cells. The compound activation can be detected by fluorescence intensity via calcium flux assay. This cell line has been used to screen the Tox21 10K compound library to identify GnRHR agonists.
GnRHR-Hek293 cells were dispensed at 1500cells/4uL/well in 1536-well black wall/clear bottom plates using a multidrop dispenser. After the assay plates were incubated at a 37 C/5% CO2 incubator for 18 hours, 4 uL of Calcium Dye Solution was added to each well. The plates were incubated at 37 C for 1 hour. For agonist mode, 23 nL of compounds dissolved in DMSO, positive controls or DMSO only was transferred to the assay plate by a pin tool station. The fluorescence intensity in the plates was measured using FDSS 7000EX kinetic plate reader with a filter set of Ex/Em=480/540 for 3 min at 1 sec intervals. Each test compound was measured at 15 concentrations and in triplicates.
With `CCCc1cc(=O)[nH]c(=S)[nH]1`, the Potency entry was “inactive”.
On the same count and under the same terms, to `NC(=O)c1cnccn1` belongs “inactive”; to `CNC[C@H](O)c1ccc(O)c(O)c1`, 110 nM (active) and 233 nM (active).
Same read-out and setting: with `O=C(O)c1cccc([N+](=O)[O-])c1` the entry was “inactive”; with `CC(C)OB(OC(C)C)OC(C)C`, “inactive”; with `CCCCCCCCCCCCCC(=O)OC(C)C`, “inactive”.
Take `Cc1ccc2c(n1)Oc1ccc(C(C)C(=O)OCC(=O)N(C)C)cc1C2` (stereo not given): the Potency entry was “inactive”.
Same read-out and setting: with `O=C1CCCC1` the entry was “inactive”; with `CC(C)(C)[C@@H](O)[C@@H](Cc1ccc(Cl)cc1)n1cncn1`, “inactive”; with `O=C1OC(c2ccc(O)cc2)(c2ccc(O)cc2)c2ccccc21`, “inactive”.
Same read-out and setting: with `C#CCN(C)Cc1ccccc1` the entry was “inactive”; with `OC[C@@H](O)[C@H](O)[C@H](O)[C@@H](O)CO`, “inactive”.
As for `C=CC(=O)OCCCCCCCC(C)C`, the Potency entry is “inactive”.
For `O=C(O)CC(O)C(=O)O` (stereo not given), the Potency entry is “inactive”.
The same measure, in the same setting: with `COc1cc(NC(=O)CC(C)=O)c(OC)cc1Cl` the entry was “inactive”; with `OCCCc1ccccc1`, “inactive”; with `CC(=O)CC(c1ccccc1)c1c(O)c2ccccc2oc1=O` (stereo not given), “inactive”.
Still for that read-out and setting: with `Cc1cc(CC(=O)O)n(C)c1C(=O)c1ccc(Cl)cc1` the entry was “inactive”.
Same read-out and setting: to `CCCCCCO` belongs “inactive”; to `C=C(C)C(=O)OCCCCCC`, “inactive”; to `O=C(c1ccc(O)cc1)c1ccc(O)cc1O`, “inactive”.
For the compound `Cc1occc(=O)c1O`, the Potency result was “inactive”.
`C=C(C)C(=O)Nc1ccc(Cl)c(Cl)c1`: the Potency result is “inactive”.
Still for that read-out and setting: to `Nc1ccc2c(c1)C(=O)c1ccccc1C2=O` belongs “inactive”; to `CC1(C)C(=O)N(Cl)C(=O)N1Cl`, “inactive”; to `c1ccncc1`, “inactive”.
Still for that read-out and setting: to `COCCCN` belongs “inactive”.
Take `CC/C(=C(\c1ccccc1)c1ccc(OCCN(C)C)cc1)c1ccccc1`: the “activity change” value was 10.6%.
As for `CC1(C)[C@@H]2CC[C@@]1(C)C(=O)C2`, the Potency entry was “inactive”.
Same read-out and setting: with `NC(=O)OCC(COC(N)=O)c1ccccc1` the entry was “inactive”; with `O=C(O)c1cn(-c2ccc(F)cc2)c2cc(N3CCNCC3)c(F)cc2c1=O`, “inactive”.
Regarding `CC(=O)Nc1ccc2c(c1)Cc1cc(NC(C)=O)ccc1-2`, the Potency result is “inactive”.
On the same count and under the same terms, with `N=C(N)c1ccc(OCCCCCOc2ccc(C(=N)N)cc2)cc1` the entry was “inactive”; with `CC(=O)CCc1ccccc1`, “inactive”; with `CN(C)CCN(Cc1cccs1)c1ccccn1`, “inactive”.
As for `CCCCCCCCCCCCO`, the Potency entry was “inactive”.
Still for that read-out and setting: to `CCC(O)OC(O)CC` (stereo not given) belongs “inactive”; to `c1ccc2c(c1)ccc1ccccc12`, “inactive”; to `Cc1cccc(C(=O)O)c1`, “inactive”.
As to `O=S(=O)(O)c1ccc(O)cc1`, the Potency entry is “inactive”.

These data come from PubChem BioAssay (Tox21).
